Reference: the OligoGym collection

molecular target: HHATL; assay: pooled miR-30 sensor sort-seq; sequence = guide strand; settings: shRNA

Sequence	sensor-assay potency score (higher = more potent)
TTTGGGGCAACCATCGTGCAGA	-0.825
ATATTTGCAAAGCCAGTCGTTG	-0.866
TTGGCGAACTTGAGGTCGCTGG	-0.951
TACACATATTTGCAAAGCCAGT	-1.98
TACACAGCATACATCCAGGAGC	-1.03
TCAGCCACATCCATCTTCCGGC	-0.0987
TTAGCAAACAGCACATGTCCGG	-0.577
TTGTACATGATGATGGCCCAGA	-0.478
TTGAGCAGGTCAGCTAAGGAGT	-0.763
TAGAGTGCGGTGATGCACTTGG	0.641

molecular target: HIC1; assay: as above; settings: shRNA

Sequence	sensor-assay potency score (higher = more potent)
TTCAGCTGCTCAGAGCTGGGGA	-0.306
TAGTCGTCGCCGTCGCCGCCCG	-0.822
ATCGTGTCCAGCATCGTCTGCC	-0.128
TTGTCGCACGACGCGCAGCGGT	-1.62
TGCTCTTGTAGTCGTCGCCGTC	-0.864
TTCTTGGACAGGTCCAGGCCAC	-0.94
TTGCGTTGCTGTGCGAACTTGC	-0.297
TGAGGTTGCGTTGCTGTGCGAA	-0.814
TTGTAGTCGTCGCCGTCGCCGC	-1.19
TTGTAGCTCTTGTCGCACGACG	-1.22
TACAGCTCGGCGCAGTGCGTGT	-1.35

molecular target: HINT3; assay: as above; settings: shRNA

Sequence	sensor-assay potency score (higher = more potent)
TTCTACTTGATCTTTCCTTAGA	-0.545
TTTGAAGCAAATTAGGTCCTCA	0.444
TTTTCCAACAGTTACCATGTTC	-0.723
TACCACTTCATGCTGAACCAAG	-0.805
TATCATATATATAAAATCCTTA	-0.582
ATTGACTCTATAAACCAACTTG	-0.483
TAACTGACTACTTACTGAGAAA	-1.61
TATCTTTGAAGCAAATTAGGTC	-0.138
TTGACTCTATAAACCAACTTGG	-0.569
TATAACTGACTACTTACTGAGA	-0.693
TCTTAGGAAACAGACATTCAGA	-1.03
TTGATTAACAGAATTTGTCTTA	0.577

molecular target: HIP1R; assay: as above; settings: shRNA

Sequence	sensor-assay potency score (higher = more potent)
TTGGTCAGCAGCAGCTTGGTGT	-0.763
TAATCAAACATCTCCACAGTGA	-0.629
TTGAAGTACAGCATGTCGGAGG	-0.0916
TTGGTGGTTACACTTCGGGGGG	-1.01
TTGAACAGGAGCTTGACCGTGT	0.954
TTGATGGCTTTGCTGATGCTGA	-1.07
ATGTTGTTGACATCGGTCCCAG	-0.946
